Among the data in PubChem BioAssay AID750 (Sanford-Burnham Center for Chemical Genomics, 2007) are activation factor values, retold here.

Molecules are shown by their SMILES. The whole screen tested about 86,000 compounds, of which about 140 (0.16%) were called active. Shown is part of a subset that was picked to be rich in actives. Values without a mark were called inactive.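 How the source made its calls: active means activation factor of at least 2 for MT1-MMP transcription at 10 µM; inactive means the rest.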

The nature of the assay: MT1-MMP promoter reporter activation – cell-based, luciferase luminescence, primary screen (AID 750). The note with it: HT1080 MT1-MMP promoter luciferase reporter, overnight, at 10 µM, active compounds read high. Background: Reporter assays use an easily measured gene product as a stand-in for the process of interest.
For the compound `CCCCc1nc(NCCN)c(C#N)c2c1CSC(C)(C)C2`, the activation factor is 1.4.

With `COC(=O)CSc1nc2c(c(C3CC=CCC3)c1C#N)CCC2` (stereo not given), the activation factor is 1.

Regarding `CS(=O)(=O)N1CCN(c2cccc(Cl)n2)CC1`, the activation factor is 1.2.

As to `O=C1C2N=NN(CC(=O)N3N=C(c4cccc5ccccc45)CC3c3ccccc3)C2C(=O)N1c1ccccc1` (stereo not given), the activation factor was 1.2.

For `Cc1ccc(S(=O)(=O)Nc2nc(C)cc(-n3nc(C)cc3C)n2)cc1`, the activation factor was 1.

Consider `COc1cc(C)c(C(C)C)cc1S(=O)(=O)n1ccnc1`, for which the activation factor is 1.2.

As to `COc1ccc(NC(=O)CCN2CCCC2)c(OC)c1`, the activation factor was 1.2.

As to `COC(=O)c1ccc(S(=O)(=O)N2CCC(c3nc4ccccc4o3)CC2)cc1`, the activation factor is 1.1.

Regarding `COC(=O)C1=C(C)N=C2SC(C)C(=O)N2C1/C=C/c1ccccc1` (stereo not given), the activation factor was 1.1.

Consider `COc1ccc(/C=N/Nc2nc3ccccc3o2)cc1OC`, for which the activation factor was 1.7.

`COc1ccc(C(=O)Nc2ccc(S(=O)(=O)NC(C)C)cc2)cc1`: the activation factor was 1.1.

With `CN(C)S(=O)(=O)c1ccc(NC(=O)COC(=O)c2n[nH]c3ccccc23)cc1`, the activation factor was 1.3.

Take `OC(COCCC12CC3CC(CC(C3)C1)C2)CN1CCCCC1` (stereo not given): the activation factor was 1.1.

Take `COc1cc(OC)cc(-c2cc3nc(C4CCN(C(=O)OC(C)(C)C)CC4)cc(=O)n3[nH]2)c1`: the activation factor is 1.1.

As to `O=C(NCCSCc1ccccc1)c1ccc(Cl)c(S(=O)(=O)N2CCOCC2)c1`, the activation factor was 1.1.

Turning to `CC1=CC(C)(C)NC(=S)N1c1ccccc1`, the activation factor is 1.1.

Consider `COC(=O)[C@@]1(Cc2ccccc2)C=C[C@@H](C)N1`, for which the activation factor is 1.2.

As for `Cn1nc(C(F)(F)F)c2cc(NC(=O)OCC(C)(C)C)sc21`, the activation factor is 1.

Regarding `CC(C)CCNC(=O)CC1C(=O)N(Cc2ccccc2)C(C)c2nc3ccccc3n21` (stereo not given), the activation factor is 1.

For `Cc1cc(C)n(-c2c(F)c(F)c(COC(=O)c3ccccc3)c(F)c2F)n1`, the activation factor is 1.1.

On to `Cc1ccc2c(c1)c1ncnc(N3CCc4ccccc4C3)c1n2C`, for which the activation factor was 2 (active).

For `CN(C)c1ccnc2sc3c(=O)n(-c4ccc(Cl)cc4)cnc3c12`, the activation factor was 1.5.

Take `CCCNC(=O)c1ccc(Cl)c(Cl)c1`: the activation factor is 1.

As to `O=C(NC(=O)c1ccccc1)NC(=O)c1ccccc1`, the activation factor was 1.

For the compound `CC1=NN(C(C)C)C(=O)C1`, the activation factor is 1.2.

`Cc1ccc(-n2cc3ccc([N+](=O)[O-])cc3n2)cc1`: the activation factor is 0.9.

As for `CCCCNC(=O)C1CCCN(S(=O)(=O)c2ccc(S(=O)(=O)NCC(C)C)cc2)C1` (stereo not given), the activation factor was 1.2.

On to `COc1ccc(Br)cc1CN1CCN(C(=O)c2cccc(OC)c2OC)CC1`, for which the activation factor was 1.1.

As to `COc1cccc(NC(=O)CN2CCN(c3nc(-c4cccc(OC)c4)cs3)CC2)c1`, the activation factor was 1.2.

`O=C(O)CSCc1ccc(C(=O)O)o1`: the activation factor is 1.2.

With `COc1ccc(C2=NOC3(CC(=O)N(c4ccc(C)cc4)C3=O)C2)cc1` (stereo not given), the activation factor was 1.2.

Take `O=C(CCc1ccccc1)NCC#CC(O)c1ccc(Br)cc1` (stereo not given): the activation factor is 1.2.

In the case of `Cc1nn(C(C)CC(=O)O)c(C)c1C` (stereo not given), the activation factor was 1.2.

In the case of `CCn1nc(C)c(NC(=O)/C=C/c2ccc(OC)c(COc3ccc(Br)cc3)c2)c1C`, the activation factor was 0.9.

On to `Cc1ccc2c(c1)c1ncn(CCC3=CCCCC3)c(=O)c1n2C`, for which the activation factor is 1.3.

On to `Cc1cc(C)n(-c2nc(O)cc(=O)[nH]2)n1`, for which the activation factor is 1.

Turning to `COC(=O)[C@H](Cc1ccccc1)NC(=O)[C@@H]1C[C@H]1[C@@H](NC(=O)OCc1ccccc1)c1ccccc1`, the activation factor was 1.1.

With `CCCNC(=O)CN(Cc1ccccc1F)S(=O)(=O)c1ccc(C)cc1`, the activation factor was 1.3.

With `c1ccc2[nH]c(NCCN3CCOCC3)nc2c1`, the activation factor was 1.1.

In the case of `Cc1cc(NC(=O)CSc2nnc(-c3ccc(Cl)s3)o2)no1`, the activation factor was 1.1.

Consider `COc1ccc(CN(Cc2ccco2)S(=O)(=O)c2ccc(S(=O)(=O)N3CCCC3)cc2)cc1`, for which the activation factor was 1.

Turning to `CNC(=S)N1N=C(c2ccccc2)CC1c1ccc(Br)cc1` (stereo not given), the activation factor was 1.3.

Take `CCCc1nnc(NC(=O)c2cccs2)s1`: the activation factor was 1.4.

For the compound `COc1ccc(C(CC(=O)O)NC(=O)Cc2ccccc2)cc1` (stereo not given), the activation factor was 1.2.

Regarding `O=C(CN1CCN(C(=O)c2ccco2)CC1)Nc1ccc2c(c1)OCO2`, the activation factor was 1.4.

For `Cc1cc(NC(=O)CN2CCCC(C)C2)n(-c2nc3ccccc3s2)n1` (stereo not given), the activation factor is 1.2.

In the case of `O=C(O)c1cc2ccccc2c(=O)s1`, the activation factor is 1.1.

As to `O=C(Nc1nncs1)c1cccc(S(=O)(=O)N2CCCCC2)c1`, the activation factor was 1.

For `CC(C)(C)N1CC(c2nc3ccccc3n2Cc2ccc(F)cc2)CC1=O` (stereo not given), the activation factor is 1.2.

Consider `CC1(C(=O)NCCc2c[nH]c3ccccc23)C=CC2(CCCCC2)N1C(=O)c1ccccc1` (stereo not given), for which the activation factor is 1.

For `CCOC(=O)C1=C(CCc2ccccc2)NC(=O)NC1c1ccc2ccccc2c1` (stereo not given), the activation factor was 1.4.

As to `CC/S(CC1CC1(Cl)Cl)=N\S(=O)(=O)c1ccc(C)cc1` (stereo not given), the activation factor is 1.

As to `CCOc1ccc(NC(=O)CCS(=O)(=O)c2ccc3c(c2)CCCN3C(=O)CC)cc1`, the activation factor was 1.1.

Consider `COc1ccccc1NC(=O)CC(NCCN(C)C)C(=O)O` (stereo not given), for which the activation factor is 1.

For the compound `COc1ccc(NC(=O)CSc2nc(NS(=O)(=O)c3ccc(C)cc3)cc(=O)[nH]2)cc1`, the activation factor is 1.3.

For the compound `CC(C)CC[n+]1ccn(C2=C([O-])c3ccccc3C(=O)/C2=N\S(=O)(=O)c2ccccc2)c1`, the activation factor is 0.8.

As to `Cn1c(=N)n(CC(O)c2ccccc2)c2ccccc21` (stereo not given), the activation factor was 1.5.

For the compound `O=C(Cc1ccc(-n2c(=O)[nH]c3ccccc3c2=O)cc1)N1CCN(c2cccc(Cl)c2)CC1`, the activation factor was 1.

Take `O=C(CN(c1ccccc1)S(=O)(=O)c1ccc(Cl)cc1)Nc1ccccc1C(=O)N1CCCC1`: the activation factor is 0.9.

Take `Cc1ccc(S(=O)(=O)c2c(COC(=O)c3cccc(Cl)c3)c(-c3ccccc3)nn2C)cc1`: the activation factor was 1.1.

With `Cc1ccc(CNC(=O)COc2ccc(S(=O)(=O)NC(C)C)cc2)cc1`, the activation factor was 1.1.

`COc1ccc(C2C(C(C)=O)=C(O)C(=O)N2c2nccs2)cc1` (stereo not given): the activation factor was 1.

For `OC(C#CCN1CCOCC1)(c1ccccc1)C1CCCCC1` (stereo not given), the activation factor was 1.1.

Regarding `CCOC(=O)CN1C(=O)C(=O)c2cc(C)ccc21`, the activation factor was 1.1.

In the case of `CCCNC(=S)N1CCC(NC(=O)C23CC4CC(CC(C4)C2)C3)CC1`, the activation factor was 1.2.

Turning to `CC(Nc1nc(N2CCCC2)nc2ccccc12)c1ccccc1` (stereo not given), the activation factor is 1.1.

With `CCOCN(C(=O)Cn1c(C(C)O)nc2ccccc21)c1c(C)cccc1CC` (stereo not given), the activation factor was 1.2.

On to `CSc1nc(C)cc(SC(C(C)=O)C(=O)Nc2ccccc2)n1` (stereo not given), for which the activation factor is 1.1.

In the case of `CC1CN(S(=O)(=O)c2ccccc2)C(C)CN1S(=O)(=O)c1ccccc1` (stereo not given), the activation factor was 1.3.

Turning to `CCOc1ccc(-c2nc(C)sc2CC(=O)O)cc1`, the activation factor was 1.

As for `CCn1c(SCC(=O)Nc2nc(C)cs2)nnc1C(C)NC(=O)c1ccccc1` (stereo not given), the activation factor was 1.3.

Regarding `CCOc1ccc(NC(=O)CN(C)CC(=O)Nc2cccc(Cl)c2C)cc1OCC`, the activation factor was 0.9.

Regarding `COC(=O)c1ccc(C(NC(=O)OCc2ccccc2)/C(C)=C/[C@@H](C)C(=O)NCc2ccc(OC)c(OC)c2)cc1` (stereo not given in full), the activation factor was 1.4.

For `Cc1nn(C)cc1CNC(=O)Nc1ccc(Cl)cc1`, the activation factor is 1.7.

Regarding `CC(C)CNC(=O)CC(c1ccccc1)c1c(O)ccc2ccccc12` (stereo not given), the activation factor is 1.

As for `O=C1CCCc2nn(-c3ccccc3)nc21`, the activation factor was 1.5.

In the case of `O=C(NCCCN1CCCCC1)c1ccc2c(c1)NC(=O)C(N1CCOCC1)S2` (stereo not given), the activation factor was 1.1.

Turning to `O=P(O)(CP(=O)(c1ccccc1)c1ccccc1)c1ccccc1O`, the activation factor is 1.2.

As for `Cc1ccc(C2=CSC3=NS(=O)(=O)CCN23)cc1C`, the activation factor is 1.1.

For `O=C(CSC1=Nc2ccccc2C2=NC(CC(=O)NCc3ccco3)C(=O)N12)NCc1ccco1` (stereo not given), the activation factor is 1.1.

As to `COc1ccc(OC)c(-n2nnnc2SCC(=O)Nc2cc(C)ccc2OC)c1`, the activation factor was 1.

As to `CCCCCOC(=O)c1ccc(N2C(=O)C3C4C=CC(C4)C3C2=O)cc1` (stereo not given), the activation factor was 1.2.

`O=C(COc1ccc(Cl)cc1)NCCSc1ccccc1`: the activation factor is 1.2.

As to `CCCCN(CC)CCNC(=O)c1[nH]c(C)c(C(C)=O)c1C`, the activation factor is 0.9.

For `Cc1ccc(S(=O)(=O)NC(=O)COc2ccccc2C)cc1`, the activation factor is 1.2.

Turning to `CSc1nc2nc3c(c(=O)n2[nH]1)CCC3`, the activation factor was 1.2.

Regarding `COc1ccc(C)cc1S(=O)(=O)Nc1cccc(Cl)c1Cl`, the activation factor was 1.1.

Take `CCOC(=O)c1c(C)nc2c(c1C)c(=O)oc1ccccc12`: the activation factor is 1.1.

Take `CCOC(=O)Nc1sc(C(=O)N(C)C)c(C)c1C(=O)OCC`: the activation factor is 1.

Turning to `COc1ccccc1NC(=O)/C=C/C(N)=O`, the activation factor was 1.3.

In the case of `COc1ccc(N(CC(=O)NC2CCCCC2)C(=O)CNC(=O)c2ccco2)c(OC)c1`, the activation factor is 1.2.

Consider `COc1ccc(C)cc1NC(=O)CCS(=O)(=O)c1cccc2nonc12`, for which the activation factor was 1.

As for `CCOn1c(SC(C)C)nc2ccccc2c1=O`, the activation factor is 1.1.

As for `CCCc1noc2c1/C(=N\O)CCC2`, the activation factor was 1.1.

As to `CCN1CCCC1Cn1cnc2c([nH]c3cc(OC)ccc32)c1=O` (stereo not given), the activation factor is 1.1.

With `COc1ccc(-c2oc(/N=C/N3CCCC3)c(C#N)c2-c2ccc(OC)cc2)cc1`, the activation factor was 1.1.

For the compound `CCOC(=O)c1[nH]c(C)c(C(=O)OCC(=O)N2c3ccccc3CC2C)c1C` (stereo not given), the activation factor was 1.

As for `COc1ccc(C2C(C(C)=O)=C(O)C(=O)N2Cc2cccnc2)cc1` (stereo not given), the activation factor is 1.2.

On to `Cc1ccc(S(=O)(=O)NCC(=O)N(CC(=O)NC(C)(C)C)Cc2cccs2)cc1`, for which the activation factor was 1.1.

In the case of `O=C(N/N=C\c1cccc(Br)c1)c1ccccc1-n1cccc1`, the activation factor was 1.4.
